NPC1 prom act: activates the NPC1 promoter. Huh7 NPC1 promoter luciferase reporter, 24 h. Potency, µM (top dose mostly 9.22 µM), inactives show at the top dose activation, actives largely listed as activators. 320,000 tested, 2.4% active. AID 485313; further: % of control where 0% means no effect; nearly all actives have a fitted effect of over 60% in size
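Readout is luciferase luminescence, reflecting NPC1 promoter activation in stably transfected Huh7 cells after 24 h compound exposure at 37 °C in reduced-serum medium with 10% FBS.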
Rab9 prom act: activators of Rab9 promoter; Huh7 Rab9 promoter-luciferase reporter, luminescence, 24 h; Potency, µM (highest dose often 9.22 µM), for inactives: at the highest dose activation, negative = inhibition, usual class: activators; 320,000 tested, 2.8% active; further: % of control where 0% means no effect; nearly all actives have a fitted effect of over 60% in size
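Using Huh7 cells stably transfected with Rab9 promoter–luciferase, compounds were incubated 24 h at 37 °C, 5% CO2; luciferase luminescence was read 10 min after reagent addition.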
ELG1 genotox: inducers of genotoxicity in HEK293T ELG1-luciferase cells | Potency, µM (series often up to 46 µM), without a hit: at the top dose activity change, positive = activation, hits mostly activators | 330,000 tested, 1.3% active | HEK293T ELG1-luciferase reporter, luminescence, 16 h; further: % of control where 0% means no effect; nearly all actives have a fitted effect of over 60% in size
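Reporter readout depends on ELG1 protein level, which increases with genetic stress. After 16 hr compound exposure at 37 °C, luciferase activity was quantified using ONE-Glo.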
SMN2 splice enh: increases expression of the SMN2 splice variant | HEK293 SMN2-luciferase splicing reporter, luminescence, 30-36 h | Potency, µM (titrated, usually from 46.1 µM), inactives show at the top dose activity change, positive = activation, actives largely listed as activators | 210,000 tested, 2.8% active; further: % of control where 0% means no effect; nearly all actives have a fitted effect of over 55% in size
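HEK293 cells carry an SMN2 […]–luciferase reporter in which exon 7 inclusion puts luciferase in frame. Cells were plated 10-12 h before compound addition, then incubated 30-36 h at 37C. ONE-Glo luminescence was read; sodium butyrate at 4.5 mM final served as control.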
p53 reactivation: mutant p53 re-activation in reporter cells. H1299 p53-A138V BP100-luciferase reporter, luminescence, 24 h. Potency, µM (top dose mostly 92.2 µM), for inactives: at the highest dose activity change, positive = activation, usual class: activators. 320,000 tested, 0.063% active. AID 504706; further: % of control where 0% means no effect; nearly all actives have a fitted effect of over 45% in size
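p53-null H1299 cells stably carrying temperature-sensitive p53-A138V and a BP100-luciferase reporter were pinned with compounds (4-point, 1:5 series) and held 24 hrs at 37 deg C. Luminescence was read 10 min after detection reagent.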
FLuc counter: counter-screen for miR-21 project: firefly luciferase inhibitors or activators. P08659. purified FLuc, Km substrates, luminescence inhibition. Potency, µM (top dose mostly 57.5 µM), for inactives: top-dose activity change, negative = inhibition, usual class: inhibitors. 360,000 tested, 6.9% active;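 further: plate controls were vehicle for no effect and reference inhibitor for full effect; nearly all actives have a fitted effect of over 55% in size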
Target sequence (P08659 whole entry, looked up): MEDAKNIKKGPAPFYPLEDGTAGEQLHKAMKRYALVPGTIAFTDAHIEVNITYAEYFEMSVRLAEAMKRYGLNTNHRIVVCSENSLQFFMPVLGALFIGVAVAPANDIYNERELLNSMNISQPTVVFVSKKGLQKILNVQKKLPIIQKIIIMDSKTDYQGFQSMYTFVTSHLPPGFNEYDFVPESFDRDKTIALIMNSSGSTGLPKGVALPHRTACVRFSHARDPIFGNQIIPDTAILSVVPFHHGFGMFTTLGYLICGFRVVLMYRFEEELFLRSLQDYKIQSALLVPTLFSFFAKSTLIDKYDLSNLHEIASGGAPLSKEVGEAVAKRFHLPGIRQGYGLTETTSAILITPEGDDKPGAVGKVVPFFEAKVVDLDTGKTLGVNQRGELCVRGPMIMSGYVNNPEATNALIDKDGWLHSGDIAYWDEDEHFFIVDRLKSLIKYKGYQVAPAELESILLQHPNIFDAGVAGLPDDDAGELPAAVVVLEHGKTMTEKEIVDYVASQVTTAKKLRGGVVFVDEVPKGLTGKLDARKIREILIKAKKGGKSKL
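Biochemical qHTS of compounds, final roughly 60 µM downward over six points, against 10 nM purified firefly luciferase using Km concentrations of substrates (10 uM D-luciferin, 10 uM ATP) in Tris acetate pH 7.5 buffer; luminescence output.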
The depositor's hits bear a star; ? = inconclusive; nt = no result shown; [ ] = dose if it differs, or a comment. The list is not random: actives were taken first. Their share in the collection is about 7.4%. The call rests on the fitted dose curve; in most records, active means well fitted curve in the direction sought with a large enough effect; inconclusive means small, poorly fitted or top-dose-only effect, or another doubt; inactive means no such curve, though single readings can be large; an effect the other way counts as inactive or inconclusive. Potency means the concentration at half of the fitted maximal effect.

SMILES	NPC1 prom act	Rab9 prom act	ELG1 genotox	SMN2 splice enh	p53 reactivation	FLuc counter
CCOC(=O)N/N=C\C=C\c1ccc2c(c1)OCO2	?	3.2µM*	?	-8%[1.84 µM]	?	13µM*
CC(C)c1cnc2c(c1SCC(=O)Nc1ccc(OC(F)(F)F)cc1)c(=O)n(C)c(=O)n2C	nt	nt	nt	nt	nt	2%
CCN(CC)c1cc(-c2ccccc2)ncn1	3%	21%	7%	-4%[1.84 µM]	4%	?
CCOC(=O)C1CCCN(C(=O)c2cc(-c3ccco3)nc3ccccc23)C1 (centres undefined)	nt	nt	2%	nt	-8%	nt
NS(=O)(=O)c1ccc(NCc2nc3ccccc3[nH]2)cc1	nt	nt	nt	-4%[9.22 µM]	nt	nt
Cc1ccccc1-c1nc(C#N)c(N2CCC(C)CC2)o1	5%	22%	9%	nt	?	24µM*
CC(C)OCCCN1C(=O)c2[nH]nc(-c3ccccc3O)c2C1c1cccc(OCc2ccccc2)c1 (centres undefined)	nt	nt	nt	-13%	nt	2%
Cc1noc(-c2ccc(Cl)cc2)c1C(=O)O/N=C(\N)c1ccc(C(C)(C)C)cc1	-38%	-3%	-14%	nt	-12%	-5%
COc1ccc(/C=N/NC(=O)c2nonc2C)cc1	18%	?	?	?	?	1.9µM*
Cc1c(C(=O)NCCS(=O)(=O)N2CCN(c3ccccc3F)CC2)cccc1[N+](=O)[O-]	-7%	-9%	-8%	nt	6%	0%
CC(=O)Nc1cccc(-c2nc(-c3ccccc3)no2)c1	nt	nt	nt	nt	nt	2.4µM*
COC(=O)c1ccc(NC(=O)CC2C(=O)N(c3cccc(OC)c3)C(=O)N2C(C)C)cc1 (centres undefined)	nt	nt	nt	nt	nt	2%
O=[N+]([O-])c1cccc(NC(=S)N2CCc3ccccc3C2)c1	?	26%	12%	?	3%	?
c1ccc(CSc2ccc(-c3cccs3)nn2)nc1	3.5µM*	2.2µM*	17%	16µM*	24%	24µM*
Cc1ccc(/C=C2\SC(=S)N(CC3CCCO3)C2=O)o1 (centres undefined)	17%	?	4%	nt	?	21µM*
COc1cc(OC)c(NC(=O)C(NS(=O)(=O)c2cccc3nsnc23)c2ccccc2)cc1Cl (centres undefined)	nt	nt	nt	1%	nt	-14%
CCCc1ccc(-c2ccc(C(=O)O)cc2)nc1	?	0.4µM*	?	2.5µM*	-4%	1.5µM*
Cc1c(C(=O)N2CCN(CCc3ccccn3)CC2)oc2ccc(Cl)cc12	-3%	-3%	0%[9.26 µM]	nt	-7%	-6%
COc1cccc(N2CC(C(=O)Nc3nnc(SCC(=O)N4CCCC4)s3)CC2=O)c1 (centres undefined)	-2%	-1%	8%	nt	-1%	-1%
COc1ccc(Nc2nc(-c3c[nH]c4ccccc34)cs2)cc1	23%	20%	13%	?	?	15µM*
COc1ccccc1-c1ccc2ncnc(N(C)C)c2c1	nt	nt	nt	-8%	nt	nt
Cc1ccc(N/N=C(\C#N)C(=N)N2CCCCC2)cc1	0.45µM*	0.5µM*	?	nt	13%	5.4µM*
CC12CCC(=O)N1C(C(=O)Nc1ccc(Cl)c(S(=O)(=O)N3CCCCC3)c1)CS2 (centres undefined)	-1%	-2%	-7%	nt	-2%	0%
Cc1ccc(S(=O)(=O)N2CCN(C(=O)C3CCN(C(=O)c4ccc(F)cc4)CC3)CC2)c(C)c1	-7%	-15%	-8%	nt	3%	0%
N/C(=N\OC(=O)c1ccc2c(c1)OCO2)c1cccnc1	?	?	?	nt	0%	1.2µM*
SMILES	NPC1 prom act	Rab9 prom act	ELG1 genotox	SMN2 splice enh	p53 reactivation	FLuc counter
CN(c1ccccc1)S(=O)(=O)c1ccc(Cl)c(C(=O)Nc2nc3ccccc3[nH]2)c1	-1%	-1%	-13%	-50%	-2%	0%
Cc1ccc2c(c1)N(CC(=O)NC1CCCC1)C(=O)c1cccnc1O2	1%	4%	-4%	nt	11%	-2%
O=C(c1ccc(-c2ccccc2)cc1)c1ccc([N+](=O)[O-])cc1	9%	1%	4%	nt	11%	?
COC(=O)c1ccc(OC(=O)c2cccs2)cc1	-21%	3%	3%	7%	0%	24µM*
O=C(Nc1ccccn1)C12CC3CC(C1)CC(C(=O)Nc1ccccn1)(C3)C2	2%	1%	-14%	nt	-8%	-1%
CC(O)CN1CCN(C(=O)CN2C(=O)NC(c3ccccc3)(c3ccccc3)C2=O)CC1 (centres undefined)	-1%	0%	0%	nt	?	1%
CC(C)N1CCc2c(sc(NC(=O)c3nc4ccccc4s3)c2C(N)=O)C1	0%	-1%	1%	-9%	-4%	17µM*
O=C(Nc1ccccc1)c1ccc2ccccc2n1	20%	?	?	?	?	4.8µM*
CCCCOC(=O)CSc1nnc(-c2ccc(Cl)cc2Cl)o1	6%	-3%	0%	-21%	-1%	?
COc1ccc(N2CCN(C(=O)CNC(=O)c3nn(-c4ccc(OC)cc4)c(=O)c4ccccc34)CC2)cc1	-1%	8%	-19%	nt	-5%	?
Cc1c(Nc2ncccc2C(=O)O)cccc1C(F)(F)F	0%	10%	?	-5%	1%	19µM*
CC(=O)n1c2ccccc2c2nc3ccccc3nc21	3.2µM*	2.8µM*	?	nt	25%	?
O=C(Nc1nnc(S(=O)(=O)N2CCCCCC2)s1)c1ccccc1	?	4µM*	12%	nt	?	6.7µM*
COc1cc(NC(=O)c2ccc3snnc3c2)cc(OC)c1	?	11%	13%	nt	3%	?
Cc1ccccc1C(=O)Oc1ccc(-c2csnn2)cc1	0%	-1%	?	nt	3%	12µM*
c1ccc2sc(NCC3CCCO3)nc2c1 (centres undefined)	2.2µM*	1.4µM*	?	10µM*	1%	21µM*
CCOc1ccc(NC(=O)c2ccc(F)c(S(=O)(=O)N(CC)Cc3ccccc3)c2)cc1	nt	nt	nt	nt	nt	1%
COC(=O)CN1C(=O)COc2ccc(S(=O)(=O)NCc3ccccc3)cc21	-1%	2%	0%[9.26 µM]	nt	-4%	1%
CSc1nnc(-c2ccc(Cl)cc2Cl)o1	?	?	?	16%	6%	12µM*
Cc1ccc(C(=O)N/N=C\C2CC=CCC2)cc1[N+](=O)[O-] (centres undefined)	1%	-8%	3%	nt	-11%	-19%
O=C(Nc1cccnc1)c1sc2cccc(F)c2c1Cl	?	?	-3%	?	10%	8.5µM*
O=C(NCc1ccccc1)c1cccc(COc2ccc(Cl)cc2)c1	1.8µM*	2.8µM*	?	6.3µM*	?	17µM*
Cc1ccc(C(=O)CC2(O)C(=O)N(Cc3ccccc3)c3ccccc32)o1 (centres undefined)	-2%	-2%	0%	11µM*	-6%	7%
CCN(CC)S(=O)(=O)c1cccc(-c2cn3cc(C)ccc3n2)c1	12%	16%	?	-29%	?	4.8µM*

Assay outcomes (PubChem BioAssay)
